TPT1 inh: blocks Candida albicans tRNA 2'-phosphotransferase; inhibition, % at 5 µM; actives 0.81% (n = 300,000); recombinant caTPT1, FP RNA substrate dephosphorylation;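 active means inhibition above the mean of all tested compounds plus 3 SD, set per screening campaign, cut at about 24% in these data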;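 further: plate controls were DMSO alone for no effect and ferristatin control at 100 nM for full effect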
NRP1-CendR mod: alters CendR peptide binding to human NRP-1; FAM-RPARPAR peptide binding to NRP-1, fluorescence polarization; AID 602438; actives 0.85% (n = 360,000); inhibition, % at 25 µM;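 active means inhibition or corrected inhibition above about 18%, plus a signal ratio from 0.5 to 1.5, limit read from the data, passing the limit was not always enough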
Rpn11 inh: Rpn11 (human) deubiquitinase inhibition; O00487; human 26S proteasome, Ub4-pepOG fluorescence polarization; 20S core pre-blocked with epoxomicin; inhibition, % at 20 µM; actives 0.59% (n = 360,000); AID 588493;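 active means inhibition at 20 µM, scaled to each plate's controls, above about 33%, limit read from the data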
Target sequence (O00487 whole entry, looked up): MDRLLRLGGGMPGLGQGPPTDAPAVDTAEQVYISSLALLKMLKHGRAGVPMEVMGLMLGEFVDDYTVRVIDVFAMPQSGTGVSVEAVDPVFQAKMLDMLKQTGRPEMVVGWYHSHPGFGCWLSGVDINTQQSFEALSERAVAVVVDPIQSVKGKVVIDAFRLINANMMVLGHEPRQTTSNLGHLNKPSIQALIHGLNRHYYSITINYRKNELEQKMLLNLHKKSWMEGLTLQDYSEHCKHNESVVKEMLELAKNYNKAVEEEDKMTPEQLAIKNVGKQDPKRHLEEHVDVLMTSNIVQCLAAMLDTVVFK
HNF4A DNA FP: change in binding of human HNF4 alpha to DNA | HNF4a-FITC DNA binding, fluorescence polarization, 1 h | activity change, % at 10 µM | actives 0.3% (n = 360,000); in the data active means activity change above about 30%, passing the limit was not always enough
CTSL1 counter: counter-screen for PFM18AAP inhibitors: inhibitors of F. hepatica cathepsin L1. actives 0.49% (n = 300,000). AID 1906. inhibition, % at 5.96 µM. recombinant F. hepatica cathepsin L1, Z-Leu-Arg-MCA fluorescence;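 active means inhibition above the mean of all tested compounds plus 3 SD, set per screening campaign, cut at about 17% in these data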;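 further: 0% = plate median of test compound wells and 100% = 1 µM Z-Phe-Ala-diazomethylketone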
PHOSPHO1 inh: inhibitors of human PHOSPHO1 phosphatase | actives 1.1% (n = 290,000) | inhibition, % at 13.3 µM | recombinant PHOSPHO1, absorbance phosphatase assay; in the data active means inhibition above about 60%
Target sequence (Q8TCT1 whole entry, looked up): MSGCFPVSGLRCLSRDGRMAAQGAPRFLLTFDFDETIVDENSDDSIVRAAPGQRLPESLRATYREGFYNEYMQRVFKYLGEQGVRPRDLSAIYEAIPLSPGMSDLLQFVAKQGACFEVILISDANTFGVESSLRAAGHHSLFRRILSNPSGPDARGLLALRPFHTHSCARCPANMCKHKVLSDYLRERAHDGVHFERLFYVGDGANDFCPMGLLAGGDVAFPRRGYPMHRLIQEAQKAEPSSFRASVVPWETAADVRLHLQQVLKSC
* = called active by the depositor; nt = no result shown. The list is not random: actives were taken first. Their share in the collection is about 3.3%.

SMILES	TPT1 inh	NRP1-CendR mod	Rpn11 inh	HNF4A DNA FP	CTSL1 counter	PHOSPHO1 inh
CC1(C)Cc2c(sc3c2c(=N)n(Cc2ccco2)c(=O)n3CC(=O)Nc2ccc(Cl)cc2)CO1	2.3	-11.7	24.7	0.3	6.9	18.9
Cc1cccc(-c2cc3nc(-c4ccccc4)cc(N4CCC5(CC4)OCCO5)n3n2)c1	-1.2	2.6	-0.9	0.2	20.5*	-33.2
Cc1cc(OCC(=O)Nc2ccc(N3CCN(C(=O)c4ccco4)CC3)cc2)cc(C)c1Cl	-0.8	-3.6	-1.1	-5.7	-2.8	72.9*
O=C1CC(N2CCN(c3ccc(S(=O)(=O)N4CCCC4)cc3)CC2)C(=O)N1c1ccc(F)cc1 (centres undefined)	1.7	-1.8	-1.0	14.3	-3.9	-15.6
O=C(NCc1ccncc1)c1ccc(Cn2cc(C(F)(F)F)ccc2=O)cc1	-2.3	4.4	-1.0	-1.3	0.1	60.5*
Cc1ccccc1-c1cc2c(nn1)-c1ccccc1C2=O	1.9	14.9	-2.4	1.8	71.2*	-15.3
Cc1ccc(C(=O)Nc2ccc(N3CCN(C)CC3)cc2)cc1C	-1.2	9.2	-4.4	3.7	-9.6	35.7
C=CCn1c(NC(=O)c2ccc(Br)o2)c(C(=O)OCC)sc1=S	1.6	4.9	4.7	-4.0	1.9	85.4*
O=C(Cn1ccc(NC(=O)OCc2ccccc2)nc1=O)NCCCN1CCCC1=O	nt	9.0	-8.5	2.6	nt	nt
Cc1ccc(F)c([C@H]2[C@@H]3C=CCC[C@@]3(C)C(=O)N2Cc2ccccc2)c1	-1.2	27.6*	2.0	2.5	1.1	30.9
CCc1c(C)[nH]n(-c2ccc(Oc3ccccc3)c(S(=O)(=O)O)c2)c1=O	-1.1	-12.9	17.0	-13.2	-0.2	65.4*
NC(=O)CSc1nnc2sc3ccccc3n12	-2.5	4.9	-4.7	0.0	5.0	33.8
O=C(NCC(=O)N(Cc1ccccc1)C(C(=O)NC1CCCC1)c1cccnc1)c1ccco1 (centres undefined)	-2.3	-15.5	-5.5	6.6	2.5	199.4*
O=C1CC(Sc2nnc(-c3ccccc3)o2)C(=O)N1c1ccccc1 (centres undefined)	2.7	-2.0	0.8	-1.1	1.4	48.2
CC(C)(C)c1cc[n+](C2=C([O-])c3ccccc3C(=O)/C2=N\S(=O)(=O)c2cccs2)cc1	-6.3	30.7*	36.6	-4.6	23.7*	19.7
O=C(Cc1ccc([N+](=O)[O-])cc1)Nc1cccc(C(=O)N2CCCCC2)c1	nt	25.6*	-3.5	2.9	nt	nt
O=C(O)CNS(=O)(=O)c1ccc2c(c1)CCCC2	0.0	1.2	-15.1	2.9	-3.7	8.2
CSc1cccc(NC(=O)c2ccco2)c1	-4.1	21.0*	5.9	0.6	-2.6	14.1
COc1ccccc1N1CCN(S(=O)(=O)c2ccc3c(c2)NC(=O)C(C)C(=O)N3)CC1 (centres undefined)	-2.9	-6.8	4.6	2.9	3.7	28.1
Cn1cnnc1SC/C(O)=C(\C#N)c1nc2ccccc2[nH]1	-1.9	-20.7	5.8	2.6	-1.0	-11.2
C[C@H](NC(=O)[C@H]1N2C(=O)c3ccccc3C2SC1(C)C)C(=O)N1CCN(C)CC1 (some centres undefined)	-1.7	0.1	-8.0	3.8	21.1*	47.7
CC(=O)OCC1OC(OCc2cn(C[C@H]3CC[C@@H]([C@@H]4CC[C@H](Cn5cc(COC6OC(COC(C)=O)C(OC(C)=O)C(OC(C)=O)C6OC(C)=O)nn5)O4)O3)nn2)C(OC(C)=O)C(OC(C)=O)C1OC(C)=O (some centres undefined)	-1.4	4.6	-3.4	3.8	1.3	-7.3
Cc1ccc(-c2nnc(SCC(=O)N3CCCC3)o2)cc1	-2.8	14.7	-1.3	0.5	-0.7	-15.9
O=S(=O)(Nc1ncccn1)c1ccc(NC(=S)Nc2ccccc2Cl)cc1	-1.1	1.0	-1.4	0.3	-0.5	20.3
Cc1ccc(-n2c(Cn3nc(C(F)F)cc3C(F)F)n[nH]c2=S)cc1	2.3	0.8	-1.3	3.9	-2.6	99.7*
SMILES	TPT1 inh	NRP1-CendR mod	Rpn11 inh	HNF4A DNA FP	CTSL1 counter	PHOSPHO1 inh
CCN(C(=O)CSc1nnc(C2CC2)n1-c1ccccc1)C1CCS(=O)(=O)C1 (centres undefined)	nt	6.4	5.8	-4.8	nt	nt
CC(=O)c1ccc(NC(=O)CSc2nnc3ccc(-c4ccccn4)nn23)cc1	-2.2	-4.6	2.1	-0.6	3.4	nt
O=C(Nc1ccc(Cl)cc1)[C@@H]1[C@@H]2C(=O)N(c3ccc4ccccc4c3)C(=O)[C@@H]2[C@H]2C=CC=NN21	0.9	-3.2	14.2	5.6	7.8	75.7*
CSc1ccccc1NC(=O)COc1ccc2c(c1)OCO2	nt	13.4	-3.5	-0.9	nt	nt
COc1ccc2cc(C(c3nnnn3Cc3ccccc3)N3CCCCCC3)c(=O)[nH]c2c1 (centres undefined)	3.5	-3.9	2.2	-3.0	-2.5	93.7*
COc1ccc(Cl)cc1Nc1nc(-c2sc(NC(=O)CC(C)C)nc2C)cs1	5.1	-31.8	7.4	15.3	-3.2	93.8*
COC(CNC(=O)c1ccc(Cn2c(=S)[nH]c3cc4c(cc3c2=O)OCO4)cc1)OC	-1.6	-5.9	-29.8	-0.7	-3.5	79.0*
CCCCOc1ccc(C2/C(=C(/O)c3ccc4c(c3)CC(C)O4)C(=O)C(=O)N2CCCN2CCOCC2)cc1OC (centres undefined)	-2.6	-18.7	6.5	1.4	0.9	36.4
N/C(=N\NC(=O)c1cccs1)c1cc2ccccc2oc1=O	1.3	13.4	2.5	-0.2	3.9	1.8
C=CCNc1nc(-c2ccc([N+](=O)[O-])cc2)cs1	1.4	0.7	-1.1	1.3	0.6	-15.4
Cc1nnc(N2CCCC(C(=O)Nc3cc(F)ccc3F)C2)c2nn(-c3ccccc3)c(C)c12 (centres undefined)	2.6	-7.3	7.3	9.3	4.3	7.2
CCOc1ccccc1Nc1nc(-c2sc(NC(=O)c3ccc([N+](=O)[O-])cc3)nc2C)cs1	2.2	nt	nt	nt	2.3	11.5
CC(=O)Oc1oc(-c2ccccc2)nc1C=Nc1ccccc1	0.2	1.9	-0.8	0.2	26.2*	-92.6
CCCN(C(=O)Cn1c(C(F)(F)F)nc2ccccc21)C1CCS(=O)(=O)C1 (centres undefined)	-5.6	44.7*	6.5	1.5	2.8	nt
Cc1ccnc2nc(C(=O)OCC(=O)NCCc3ccccc3)nn12	-2.6	1.0	-0.1	-0.4	-2.4	-8.6
COc1ccc(Cn2c(=O)sc3ccccc32)cc1	0.2	30.7*	-1.3	-2.9	-0.1	-31.3
COc1ccc(CNC(=O)C(=O)NC2CC(C)(C)NC(C)(C)C2)cc1	-2.1	1.6	-9.9	138.2*	2.7	8.3
O=C(NCc1ccco1)c1c2c(nc3ccccc13)CCC2	2.4	11.1	-30.4	-27.2	6.0	71.5*
CC1(C(=O)NS(=O)(=O)c2ccccc2Cl)CCN1C(=O)CC1CC1 (centres undefined)	nt	27.6*	2.3	2.0	nt	nt
CCOC(=O)C1(C)CCN1C(=O)c1ccc(OC)c(C(F)(F)F)c1 (centres undefined)	nt	-8.1	-4.1	-0.4	nt	nt
CCCC1=[N+](CC(C)=O)CCn2c(C)ccc21	-3.0	0.0	-6.0	-0.1	2.0	-7.1
COc1ccc(C)cc1NC(=O)C1CCN(S(=O)(=O)c2cccs2)CC1	9.1	-5.4	11.8	8.5	-2.8	24.0
CCc1nc2ccccc2c(C(=O)OC2CCOC2=O)c1C (centres undefined)	2.2	4.1	0.2	1.5	3.2	-7.4
CCOC(=O)COn1c(-c2cccc(Cl)c2)nc2ccc([N+](=O)[O-])cc21	3.1	11.0	3.7	0.5	-2.7	64.7*

Bioassay records: PubChem, several laboratories
